± gives the standard deviation.
system: EfPiwi piRISC loaded with piRNA #1 (26 nt); experiment: pre-steady-state target cleavage rate (min^-1); auxiliary factor: 500 nM Ephydatia muelleri Gtsf1; guide: piRNA #1 5'p-UGAGGUAGUAGGUUGUAUAGUAUCCA; MIWI and MILI are mouse PIWI proteins and EfPiwi is from a freshwater sponge; tags in brackets are library labels; higher = faster piRNA-guided slicing of the target
Experimental: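 Cleave-'n-Seq: a library of target RNAs (target site in constant flanks) at […] was incubated with 1 nM active freshwater sponge Ephydatia fluviatilis Piwi piRISC (synthetic 5'-monophosphorylated piRNA guide) with or without 500 nM EmGtsf1 at 33 °C for 1 min to 16 h. Uncleaved targets were sequenced and the pooled three trials fitted to a burst-and-steady-state model to give the pre-steady-state cleavage rate (min^-1). Sequence is the target site only. Fits with R² ≤ 0 are excluded.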

Sequence | pre-steady-state target cleavage rate
GGAGACCAUUCUAUACAACCUACUACCUGA | 0.00652 ± 0.0034
GGAGUGGAUACUAUACAACGAACUACCUCA | 0.00257 ± 0.0018
GGAGAGGAUACUAUACAACCCUACUACCUCA | 0.00598 ± 0.0032
GGAGUCCUUACUAUACAACCUACUACCUCA | 0.0555 ± 0.021
GGAGACCAUACUAUACAACCUACUACCUACA | 0.00527 ± 0.0031
GGAGACCAUACUAUUCAACCUACUACGUCA | 0.00376 ± 0.0034
GGAGACCUUACUAUACAACCUACUACCAGA | 0.00482 ± 0.0036
GGAGACCAUACCUAUACAACCUACUACCUCA | 0.0273 ± 0.011
GGAGACGAUACAUUACAACCUACUACCUCA | 0.00848 ± 0.0035
GGAGUGGAUACUAUACAAGCUACUACGUCA | 0.00405 ± 0.0015
GGAGACGAUACUAUACAACCUACUCCCUCA | 0.00312 ± 0.00092
GGAGUGGAAACUAUACAACCUACUACCUCA | 0.0504 ± 0.018
GGAGAAGAUACUAUACAACCUACUACCUCA | 0.0965 ± 0.035
GGAGAGGAUCCUAUACAACCUACUACCUCA | 0.0886 ± 0.046
GGAGACGAAACUAUACAACGUACUACCUCA | 0.00237 ± 0.0021
GGAGACCUAACAUAUACAACCUACUACCUCA | 0.0546 ± 0.02
GGAGACCAAACUAUACAACCUACAACCUCA | 0.008 ± 0.0041
GGAGACGAUACUAUACUUCCUACUACCUCA | 0.0109 ± 0.0064
GGAGUGGAUACUAUAGAACCUACUAGCUCA | 0.00232 ± 0.0015
GGAGACGAUACUAUACAAACCUACUACCUCA | 0.00846 ± 0.0032

Sequence | pre-steady-state target cleavage rate
GGAGACGAUACUAUACAACCUACCUACCUCA | 0.00485 ± 0.002
GGAGACCUUACUAUACAACCUUCUACCUCA | 0.00767 ± 0.0037
GGAGUCGAUACUAUACAACCUACUACCUGA | 0.00547 ± 0.0021
GGAGACGAUACUAUACAACAUACUACCUCA | 0.00522 ± 0.0024
GGAGUGGAAACUAUACAACGUACUACCUCA | 0.00364 ± 0.0017
GGAGACCUUACUAUACAACCCACUACCUCA | 0.00926 ± 0.0048
GGAGAGGAUACUAUUCAACCUAGUACCUCA | 0.00256 ± 0.0017
GGAGACGAUACUAUACAACCUACUACCUGA | 0.0064 ± 0.002
GGAGACCUAUGAAUAGAACCUACUAGCUCA | < 0.0001
GGAGUGGAUACAUAUACAACCUACUACCUCA | 0.0717 ± 0.027
GGAGACGAUACUAUACAACCUAAUACCUCA | 0.00553 ± 0.0025
GGAGACGAUACUAUACAACCAACUUCCUCA | 0.00381 ± 0.0022
GGAGACGAUACUAUACAACCUACUGACCUCA | 0.00338 ± 0.0017
GGAGACCAUACUAUACAACCUAGCUACCUCA | 0.00373 ± 0.0029
GGAGACGAAACUAUACAACCUACUUCCUCA | 0.00318 ± 0.0023
GGAGACCUAUGAUAUGUUCCUACAACGUCA | < 0.0001
GGAGACGAUACUAUAGCAACCUACUACCUCA | 0.00432 ± 0.0027
GGAGAGGAUAGUAUACAACCUAGUACCUCA | 0.00231 ± 0.002
GGAGACGAUUCUAUAGAACCUACUACCUCA | 0.00226 ± 0.0018
GGAGACGAUACUAUACAACCUACUACCUA | 0.104 ± 0.038

Source: the supplement of paper PMC10338343
